# Sampled rows, rich in hits. Any-hit rate of the full collection: about 8.3%.
# MCF10A rerep: A quantitative high throughput screen for small molecules that induce DNA re-replication in MCF 10a normal breast cells | MCF 10A DNA re-replication, Hoechst nuclear intensity, 48 h | Potency, µM (titrated, usually from 46.1 µM), for inactives: top-dose activity, positive = re-replication, actives largely listed as activators | hit rate 2.9% among 350,000 | AID 624296, 2012; also: potency is read from the fitted curve at half-maximal effect; % of control where 0% means no effect; nearly all actives have a fitted effect of over 50% in size
# SW480 rereplic: A quantitative high throughput screen for small molecules that induce DNA re-replication in SW480 colon adenocarcinoma cells. SW480 DNA re-replication, Hoechst DNA content imaging, 48 h. Potency, µM (highest dose often 46.1 µM), without a hit: at the top dose re-replication activation, usual class: activators. hit rate 1.8% among 340,000. AID 624297, 2012; also: potency is read from the fitted curve at half-maximal effect; % of control where 0% means no effect; nearly all actives have a fitted effect of over 55% in size
#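 Per well, 250 cells were exposed to pinned compound for 48 hr. Nuclear DNA was visualised with Hoechst (40 min, 37 C) and total object intensity recorded by fluorescence scanning.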
# Chronic BCR inh: qHTS Assay to Find Inhibitors of Chronic Active B-Cell Receptor Signaling; ABC-DLBCL IkBa-CBG/CBR reporter, luminescence ratio, 4 h; Potency, µM (doses to about 46.1 µM), without a hit: top-dose activity change, negative = inhibition, usual class: inhibitors; hit rate 0.05% among 340,000; active = well fitted inhibition curve with a large enough effect in the signal ratio, with a control signal flat, not every such curve was filed as active; inconclusive = small, poorly fitted or top-dose-only effect, or effect the other way, or a change in a side signal; the % refers to the signal ratio;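 also: potency is read from the fitted curve at half-maximal effect; plate controls were basal doxycycline-induced cells for no effect and cells given 10 µM MG132 for full effect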
#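 TMD8 human ABC-DLBCL cells with doxycycline-inducible IκBα–green luciferase fusion and unfused red luciferase, in 0.5% FBS medium; compounds up to 46 uM, 4 h at 37C. Green/red luminescence ratio, filter-overlap corrected, fitted to concentration-response curves.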
# Giardia kill: Small Molecules that selectively kill Giardia lamblia: qHTS; hit rate 0.15% among 340,000; activity change, % at 7.66 µM, hits read low; Giardia lamblia trophozoite viability; AID 540267, 2011; in the data active = activity change below about -80%; inconclusive = between about -30% and that limit;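 also: parasites exposed to compound for two days anaerobically before the ATP read; % is scaled to controls: 0 for no effect and ±100 for the full control effect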
#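 Trophozoite viability was measured as ATP-dependent luminescence, read 15-30 min after reagent addition. Before that, parasites at 100 cells/well were exposed to compounds for 48 h, anaerobically, at 37 deg C.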
# RORgamma inh: qHTS for inhibitors of ROR gamma transcriptional activity; AID 2551, 2010; Drosophila S2 Gal4-RORgamma UAS-luciferase reporter, 20 h; Nuclear receptor ROR-gamma (Mus musculus), P51450; Potency, µM (top dose mostly 53.6 µM), for inactives: top-dose activity change, negative = inhibition, most hits filed as inhibitors; hit rate 5.4% among 310,000; also: potency is read from the fitted curve at half-maximal effect; % is scaled to controls: 0 for no effect and ±100 for the full control effect; nearly all actives have a fitted effect of over 60% in size
# Target sequence (P51450 whole entry, looked up, the tested form may be a part): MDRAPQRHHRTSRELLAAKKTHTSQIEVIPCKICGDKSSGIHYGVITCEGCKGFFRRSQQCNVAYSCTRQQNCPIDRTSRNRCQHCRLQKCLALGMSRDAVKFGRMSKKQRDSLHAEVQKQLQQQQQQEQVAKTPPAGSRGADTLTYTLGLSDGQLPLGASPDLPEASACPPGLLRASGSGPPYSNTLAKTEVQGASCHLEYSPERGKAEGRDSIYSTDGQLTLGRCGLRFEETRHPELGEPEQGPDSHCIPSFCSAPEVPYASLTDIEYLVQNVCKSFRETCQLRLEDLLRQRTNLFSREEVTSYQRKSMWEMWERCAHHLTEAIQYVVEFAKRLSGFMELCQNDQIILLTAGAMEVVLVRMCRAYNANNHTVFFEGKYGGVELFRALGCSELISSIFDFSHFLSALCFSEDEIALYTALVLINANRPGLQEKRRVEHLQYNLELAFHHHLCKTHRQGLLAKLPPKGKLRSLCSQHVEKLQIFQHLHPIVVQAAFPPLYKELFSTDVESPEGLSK
#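 Drosophila S2 cells stably expressing Gal4-DBD/mouse RORγ fusion under metallothionein promoter plus UAS-luciferase; compound 1 h, then 700 uM CuSO4 induction for 20 h at ambient temperature; inhibition read as reduced luminescence.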
# VP16 counter: VP16 counterscreen qHTS for inhibitors of ROR gamma transcriptional activity; hit rate 3.5% among 310,000; Potency, µM (highest dose often 53.6 µM), without a hit: top-dose activity, negative = inhibition, hits mostly inhibitors; Drosophila S2 Gal4-VP16 UAS-luciferase, luminescence, 20 h; AID 2546, 2010;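 also: Gal4-VP16 expression switched on by copper sulfate through the metallothionein promoter; potency is read from the fitted curve at half-maximal effect; % is scaled to controls: 0 for no effect and ±100 for the full control effect; nearly all actives have a fitted effect of over 50% in size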
# The depositor's hits bear a star; ? = inconclusive; nt = not tested or not shown; [ ] = dose if it differs, or a comment. Unless noted, calls follow the shape of the dose curve; as a rule, active = well fitted curve in the direction sought with a large enough effect; inconclusive = small, poorly fitted or top-dose-only effect, or another doubt; inactive = no such curve, though single readings can be large; an effect the other way counts as inactive or inconclusive.
SMILES,MCF10A rerep,SW480 rereplic,Chronic BCR inh,Giardia kill,RORgamma inh,VP16 counter
N#Cc1c(-c2ccc(F)cc2)cc(-c2ccccc2)nc1SCC(=O)NCC(=O)O,-3.9%,16.4µM*,9.9%,6.2,18.3%,-6.6%
O=C(Cc1cccc2ccccc12)NNC(=O)c1ccc(Br)o1,10.5%,?,0.5%,6.5,14.4%,-4.7%
Nc1nc(-c2ccc(-c3ccccc3)cc2)cs1,5.1%,-2.8%,?,-13.2,?,22.4µM*
Cc1ccc(NC(=O)CCC(=O)NNC(=O)c2ccccc2)c(C)c1,-9.0%,-8.3%,5.3%,20.2,-1.4%,4.7%
COc1ccc2c(c1)c(CC(=O)Nc1ccc(C(C)=O)cc1)c(C)n2C(=O)c1ccc(Cl)cc1,3.3%,-18.1%,?,-2.6,81.1%,0.1%
O=C(O)c1ccccc1NC(c1ccccc1)c1ccc2cccnc2c1O (centres undefined),?,?,nt,-7.3,nt,nt
CC(C)c1ccc(N=c2c([N+](=O)[O-])nn(-c3ccc4c(c3)OCCO4)n2O)cc1,-16.3%,1.2%,6.7%,?,?,?
Cc1ccc(SC(=O)c2c([N+](=O)[O-])c(C)nn2C)cc1,?,-4.4%,?,-11.3,3.98µM*,3.55µM*
C=CCNC(=S)N/N=C(\C)c1ccc(-n2ccnc2)cc1,?,?,-3.2%,-12.0,3.16µM*,7.08µM*
Cc1ccc2nc(-c3ccccn3)cc(C(=O)NCCc3ccc(F)cc3)c2c1,8.1%,22.8%,0.2%,-18.1,10µM*,-7.0%
O=C1c2ccccc2C(=O)c2[nH]c(=O)[nH]c21,?,1.3µM*,?,?,3.98µM*,7.08µM*
CC(=O)N1C(=O)NC2=C(C(=O)CCC2)C1c1cccc([N+](=O)[O-])c1 (centres undefined),0.5%,?,-9.1%,-1.9,-14.0%,-9.6%
Cc1ccc(-c2[nH]c(-c3ccc(C(=O)O)cc3)nc2-c2ccccc2)cc1,9.2µM*,?,-6.1%,-1.8,26.9%,-7.0%
COc1ccc(NC2=Nc3cccc4cccc2c34)cc1,7.3%,1.7%,?,1.6,12.6µM*,?
COCCNc1ncnc2ccc(-c3ccc(N(C)C)cc3)cc12,nt,nt,nt,nt,?,-3.3%
CCOC(=O)Nc1ccc2c(c1)N(C(=O)CCN(CC)CC)c1ccccc1CC2,9.4%,-0.3%,?,28.1,-2.2%,-15.9%
CN(Cc1ccccc1)CC(O)COc1ccc(CNCc2ccc(Cl)s2)cc1 (centres undefined),16.4µM*,20.6µM*,?,20.5,3.7%,-10.3%
Cc1ccc(NC2CC(=O)N(CCc3ccccc3)C2=O)cc1 (centres undefined),-3.8%,-14.2%,?,-13.1,3.98µM*,-10.6%
CC(=O)c1cccc(NC(=O)c2cc(=O)c3ccccc3o2)c1,-0.8%,-12.8%,1.6%,-13.0,14.7%,6.1%
CCOC(=O)c1sc(NC(=O)C2CCCCC2)nc1C,8.8%,2.6%,nt,19.0,nt,nt
CCC(CC)c1nn2c(N)c(/C=C3\C=Nc4ccccc43)c(=O)nc2s1,3.26µM*,?,6.7%,36.2,-21.9%,1.8%
CSc1ccc(NC(=O)c2cccnc2)cc1C#N,-10.4%,4.4%,-2.2%,1.3,33.2%,-19.7%
CC1CC(=S)Nc2ccccc2N1C(=O)Nc1ccccc1 (centres undefined),0.4%,-1.5%,-0.9%,-11.6,10µM*,?
COc1cc([N+](=O)[O-])cc(/C=N/NC(=O)Cn2nc(C)cc2C)c1O,?,?,5.9%,7.3,?,?
Cc1cccc(C(=O)NC(=S)Nc2ccc(S(=O)(=O)N(C)c3ccccc3)cc2)c1,?,1.7%,-0.2%,28.9,11.2µM*,?
SMILES,MCF10A rerep,SW480 rereplic,Chronic BCR inh,Giardia kill,RORgamma inh,VP16 counter
Cc1cc(C)n(-c2ccc(C(=O)OCC(=O)Nc3cc(S(C)(=O)=O)ccc3Cl)cc2)n1,-1.7%,-5.3%,?,-2.4,nt,nt
Cc1c(Cl)cccc1NC(=S)NCCCN(C)C,9.9%,-0.4%,1.9%,32.6,-11.9%,-9.4%
CCOc1ccc2ccccc2c1/C=N\NC(=O)c1ccc([N+](=O)[O-])cc1,1.2%,23.1µM*,?,12.1,?,-6.6%
CCOC(=O)/C(=N\Nc1cccc(Cl)c1)Sc1nnc(-c2ccc(OC)cc2)n1C,10.6%,-3.9%,0.2%,9.6,3.55µM*,11.2µM*
CCC(=O)NNc1nc2c(C)cc(C)cc2s1,1.1%,-18.2%,-1.5%,-2.2,12.6µM*,?
COc1ccccc1N1CCN(C(=O)c2cc(C(=O)N3CCN(c4ccccc4OC)CC3)cc([N+](=O)[O-])c2)CC1,0.1%,0.2%,-1.1%,9.3,-17.8%,-5.6%
CC(=O)N1CCc2cc(S(=O)(=O)CCC(=O)NCCc3ccc(Cl)cc3)ccc21,?,?,8.6%,-13.5,-0.7%,11.8%
O=c1[nH]c(Nc2nc3ccccc3o2)nc2c1CCCC2,-30.5%,3.3%,-28.7%,-13.9,3.98µM*,10µM*
O=C(c1ccco1)N1CCC2(CC1)CCN(c1cccc(-c3ccccc3)c1)CC2,nt,nt,nt,nt,22.5%,11.9%
Cc1ccc(S(=O)(=O)N2CCN(C(=O)CN(Cc3ccco3)Cc3cccs3)CC2)cc1,5.6%,-11.5%,nt,12.8,nt,nt
CC(C)NC(=S)N/N=C/c1ccc2c(c1)OCCO2,?,1.8%,-17.8%,-0.8,2.24µM*,?
C=C(C(C)=O)C(O)/C=C/c1ccco1 (centres undefined),nt,nt,nt,nt,-18.0%,-9.3%
Cc1ccc(NS(=O)(=O)c2cc3c4c(cccc4c2)C(=O)NC3=O)cc1C,14.6µM*,27.7%,?,-21.5,?,?
COc1cccc(NC(=O)N2C3CCCC2CC(NC(=O)C(C)(C)C)C3)c1 (centres undefined),0.8%,?,-0.6%,5.0,2.5%,4.2%
O=C(CC(C(=O)c1ccccc1)c1ccccc1)c1ccccc1 (centres undefined),8.2%,-4.4%,nt,21.7,nt,nt
CCC/C(O)=C1\C(=O)CC(C)(C)CC1=Nc1ccc(OC)cc1OC,20.6µM*,18.4µM*,?,-5.2,-15.6%,-5.5%
CS(=O)(=O)N1CCC[C@@]2(CCN(c3ccccn3)C2)C1,nt,nt,nt,nt,-7.8%,-3.2%
Cc1cc(-c2ccccc2)nc2cc(C(=O)NCCCn3ccnc3)nn12,-6.6%,-5.5%,0.8%,-20.6,?,3.5%

# From PubChem
